{"source": "PubChem BioAssay AID588351", "about": "(The Scripps Research Institute Molecular Screening Center, 2011)", "note": "Screen size: about 1,900 compounds; about 1,600 (84%) were called active.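 The calls were made as follows: active = mean activation above a set limit taken from the primary screen (cut at about 8% in these data); inactive = the rest.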 The set was probably picked from earlier hits. Not all results are given here.", "data": [{"assay": "FXN GAA850 promoter activators in reporter cells, confirmation, cell-based, luminescence, HEK293 lucGAA850, triplicate (AID 588351);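 also: 0% = DMSO wells and 100% = 10 µM SAHA wells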", "details": "HEK293 lucGAA850 FXN promoter luciferase reporter, 24 h; at 6 µM; stronger effect = higher value", "values": [{"smiles": "CC(C)(C)c1ccc(OC(=O)N2CCCCC2)cc1", "activation": "35% (active)"}]}]}
